Screens deposited in PubChem BioAssay by National Center for Advancing Translational Sciences (NCATS).
JMJD2A Tudor = blocks the human JMJD2A Tudor domain. AlphaScreen JMJD2A-Tudor / H3K4me3 peptide binding. Potency, µM (doses to about 114 µM), without a hit: at the highest dose activity change, negative = inhibition, usual class: inhibitors. 390,000 tested, 4.4% active; note: potency is the fitted concentration of half-maximal effect; % is set by controls: 0 for no effect and ±100 for the full control effect; nearly all actives have a fitted effect of over 50% in size
G9a inh = blocks human histone lysine methyltransferase G9a; Potency, µM (series often up to 102 µM), without a hit: at the highest dose activity, negative = inhibition, most hits filed as inhibitors; 350,000 tested, 8.8% active; G9a H3K9 monomethylation, AlphaScreen, 2 h; Q96KQ7; note: potency is the fitted concentration of half-maximal effect; % is set by controls: 0 for no effect and ±100 for the full control effect; nearly all actives have a fitted effect of over 75% in size
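Compounds were preincubated with 20 nM G9a for 15 min, after which biotinylated H3K9 peptide (500 nM) and SAM (20 uM) started a 2 h room-temperature reaction. Monomethylated product was quantified by antibody-based AlphaScreen chemiluminescence.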
PI5P4K alpha inh = inhibitors of human PI5P4K alpha; PI5P4Kalpha enzyme, ADP-Glo luminescence, 60 min; active compounds read low; max response, %; 330,000 tested, 1.2% active; active = max response of -50% or lower; inconclusive = between -30% and -50%; inactive = -30% or higher; note: value at the top dose of about 77 µM; % is set by controls: 0 for no effect and ±100 for the full control effect
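ADP-Glo luminescence end-point read after a 60 min room-temperature kinase reaction of PI5P4Kalpha plus substrate, initiated with ATP at 5 microM final. Buffer: 0.038 M HEPES pH 7.4, EGTA, 0.1% CHAPS, 5% DMSO.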
HP1b chromo inh = inhibitors of HP1-beta chromodomain binding to methylated histone tails; Potency, µM (doses to about 114 µM), inactives show top-dose activity change, negative = inhibition, usual class: inhibitors; AlphaScreen HP1-beta / biotin-H3K9me3 peptide binding; P83916; AID 540317; 390,000 tested, 0.56% active; note: potency is the fitted concentration of half-maximal effect; nearly all actives have a fitted effect of over 70% in size
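Compound inhibition of the preformed complex between 50 nM HP1-beta and 50 nM biotinylated H3K9me3 peptide was read by AlphaScreen. Buffer was PBS pH 7.4 with 0.01% Tween-20. Incubations ran 30 min at room temperature, with 10 ug/mL donor/acceptor beads.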
L3MBTL1 inh = blocks human L3MBTL1. AID 485360. Potency, µM (series often up to 57.1 µM), for the others: at the highest dose activity, negative = inhibition, actives largely listed as inhibitors. AlphaScreen L3MBTL1–H3K9me1 peptide binding. 230,000 tested, 0.66% active; note: potency is the fitted concentration of half-maximal effect; % is set by controls: 0 for no effect and ±100 for the full control effect; nearly all actives have a fitted effect of over 60% in size
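AlphaScreen assay: L3MBTL1 (50 nM final) was preincubated 30 min at room temperature with biotinylated H3(1-15)K9me1 peptide (75 nM final), then 30 min with library compounds; streptavidin donor and nickel chelate acceptor beads (10 ug/mL final) added, 30 min dark.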
BAZ2B block = inhibitors of human BAZ2B bromodomain; Q9UIF8; AlphaScreen BAZ2B-H3K14Ac peptide displacement; Potency, µM (titrated, usually from 114 µM), for the others: at the highest dose activity change, negative = inhibition, usual class: inhibitors; 360,000 tested, 4.4% active; AID 504333; note: potency is the fitted concentration of half-maximal effect; % is set by controls: 0 for no effect and ±100 for the full control effect; nearly all actives have a fitted effect of over 60% in size
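AlphaScreen displacement: compounds (up to 110uM) incubated 30 min at room temperature with a preformed 50 nM BAZ2B/50 nM biotinylated H3K14Ac peptide complex in PBS pH 7.4 with Tween-20. Donor and acceptor beads at 10 ug/mL final added, 20 min light-protected before reading.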
The depositor's hits bear a star; ? = inconclusive; · = no result shown; ! = not active in a repeat; [ ] = another dose, or the depositor's remark. In the library only some 11% were active in any assay of this set; here they are far more common. Unless noted, calls come from the whole dose curve; as a rule, active = well fitted inhibition curve with a large enough effect; inconclusive = small, poorly fitted or top-dose-only effect; inactive = no such curve, though single readings can be large or run the other way.

SMILES	JMJD2A Tudor	G9a inh	PI5P4K alpha inh	HP1b chromo inh	L3MBTL1 inh	BAZ2B block
Clc1ccccc1OCCCn1ccnc1	18µM*	25µM*	-7	?	-6%	79µM*
CS(=O)(=O)N(CC(=O)NCc1ccccn1)Cc1ccc(Cl)cc1	11µM*	?	-3	29%	3%	?
CNc1c2c(nn1C)CCCC2	20µM*!	?	1	40µM*!	-3%	?
O=C1/C(=C\c2ccco2)SC(=S)N1c1ccccc1	-24%	50µM*	-20	?	?	?
Cc1ccc2c(c1)c1nnc(SCC(=O)Nc3ccccc3C(F)(F)F)nc1n2CC(=O)O	-5%[57.1 µM]	-10%	1	40%	5%	-16%
Cn1cccc1C(=O)OCC(=O)c1cc2ccccc2o1	?	45µM*	·	-8%	-11%	-22%
OCCN(Cc1ccccc1)Cc1ccccc1O	?	10µM*	0	79µM*	-1%	56µM*
COc1ccc(OC)c(NC(=O)CSc2nncc3ccccc23)c1	-6%	·	0	12%	·	14%
CCc1ccc(S(=O)(=O)NC(=S)Nc2ccccc2)cc1	-19%	18µM*	-7	-25%	2%	-3%
Cc1cccc(-c2nn(-c3ccccc3)cc2CNCCO)c1	10µM*	·	·	?	·	·
Cn1c(O)c(C2=c3ccccc3=NC2=O)sc1=Nc1ccc(Cl)cc1	-10%	21%[59 µM]	-20	11%	-1%	4%
CCCN(CCC)CCNC(=O)C1CCCN(S(=O)(=O)c2cccc3nsnc23)C1 (configuration not stated)	-9%	6%[59 µM]	·	36%	·	·
CCNC(=S)N(CCc1c(C)[nH]c2ccc(C)cc12)Cc1cccnc1	?	11%[2.33 µM]	0	?	·	?
NC(=O)c1csc(-c2ccc(CO)o2)n1	·	·	4	·	·	·
CCCCNC(=S)N1CCn2cccc2C1c1ccc(F)cc1 (configuration not stated)	-16%	?	1	-5%	29%	-12%
CC(C)(C)c1ccc(/C=N/N2CCN(c3ccccn3)CC2)cc1	-25%	·	0	-5%	-3%	-14%
CC(C)c1ccc(N(CC(=O)NC2CCCC2)C(=O)CCC(=O)Nc2ccccn2)cc1	50µM*	18%	5	8%	·	2%
CCCCn1nnnc1SCC(=O)c1cc(Cl)ccc1OC	34%	65%	-1	63%	11%	18%
CCCCN(CC)CCNC(=S)Nc1ccc2nc(N3CCN(C)CC3)cc(C)c2c1	-34%	?	-11	4%[57 µM]	·	1%
Cc1ccc(-c2cc(-c3coc4ccccc4c3=O)c3c(n2)-c2ccccc2OC3)cc1	-22%	-1%[59 µM]	·	24%	·	-29%
Cc1cc(N2CCN(c3ccccc3)CC2)nc(-c2ccccc2O)n1	-7%[57.1 µM]	-45%	8	69%	·	14%
O=C(CCCn1c(=S)[nH]c2ccccc2c1=O)N1CCCCC1	56µM*	?	5	35%	3%	4%
Cc1ccc(S(=O)(=O)N2CCOCC2)cc1C(=O)NC(=S)N1CC(C)OC(C)C1 (configuration not stated)	-6%	32µM*	4	22%	12%	-2%
COc1ccc(OC)c(NC(=O)C2=C(C)C(=O)OC23CCCCCC3)c1	-27%	-1%[59 µM]	·	18%	·	-2%
O=C(CSc1nc(=O)n(Cc2ccco2)c2c1CCC2)NCc1ccc(Cl)cc1	6%	-4%[59 µM]	·	32%	·	-1%
SMILES	JMJD2A Tudor	G9a inh	PI5P4K alpha inh	HP1b chromo inh	L3MBTL1 inh	BAZ2B block
CCCNC(=O)c1ccccc1NC(=O)c1ccccc1SC	-14%	25µM*	-1	23%	4%	-26%
N#Cc1nc(COc2ccc(Cl)cc2Cl)oc1N1CCOCC1	?	?	·	-39%	-21%	45µM*
COc1ccc(N2CCN(C(c3cc(OC)ccc3OC)c3nnnn3CC3CCCO3)CC2)cc1 (configuration not stated)	79µM*	14µM*	9	0%	-7%	50µM*
CCC(=O)Nc1cc(C)c(NC(=O)C23CC4CC(CC(C4)C2)C3)cn1	1%	1.1µM*	2	51%	-1%	13%
Cc1cc2n(n1)CCCN2C(=O)Nc1ccccc1F	-3%	-6%[59 µM]	·	15%	·	0%[57.1 µM]
O=C(CC1N=C2c3ccccc3N=C(SCc3ccc(Cl)cc3)N2C1=O)NCCc1ccccc1 (configuration not stated)	79µM*	7%[59 µM]	·	31%	·	0%
CC(=O)Nc1cccc(-c2nnc(SCC(=O)c3cc([N+](=O)[O-])ccc3Br)o2)c1	-21%	-8%[59 µM]	·	20%	·	-33%
COc1ccc(N2CCN(C(c3cccs3)C(C)NC(=O)c3ccco3)CC2)cc1 (configuration not stated)	?	3.5µM*	·	-15%	-10%	?
CCOc1ccc(NC(=O)CC2C(=O)N(c3cccc(C)c3)C(=O)N2Cc2ccco2)cc1 (configuration not stated)	-19%	?	·	48%	·	-29%
CCCn1c(N)c(N(CCOC)C(=O)c2ccc(N3CCCC3=O)cc2)c(=O)[nH]c1=O	0%	56µM*	6	38%	8%	5%
Cc1ccc(NS(=O)(=O)c2ccc3[nH]c4c(c3c2)CCCCC4)cc1	?	14µM*	·	-19%	·	-31%[57.1 µM]
Cc1ccc(Cl)cc1NC(=O)CCc1c(C)nc2c3cccnc3nn2c1C	8%	20%[59 µM]	·	51%	·	5%
CCOc1ccc(NC(=O)c2ccc(NC(=O)Cc3n[nH]c(=O)c4ccccc34)cc2)cc1	1%	56µM*	1	20%	-8%	-14%
COc1ccccc1N1CCN(S(=O)(=O)c2c(C)sc3ncn(CC(=O)Nc4ccc(C)cc4Br)c(=O)c23)CC1	-7%	-1%[59 µM]	·	26%	·	3%
CCCCN(C)c1nc(-c2ccco2)c2c(c1C#N)CC(C)(C)OC2	89µM*	45µM*	?	32%	11%	32%
COc1ccccc1N1CCN(C(=O)c2cnn(-c3cccc(Cl)c3)c2C2CCN(C(=O)OC(C)(C)C)CC2)CC1	?	-31%[59 µM]	·	-7%	·	-15%[57.1 µM]
Cc1cccc(CNC(=O)c2ccc(NC(=O)N3CCSc4ccccc43)cc2)c1	-6%	9%[59 µM]	·	29%	·	-3%
S=c1nc(-c2ccc(Br)cc2)[nH]c2ccccc12	-10%[11.4 µM]	·	2	22%	12%	3%
COc1ccc2c3c(ccc2c1)C(=O)/C(=C/O)CC3	7.9µM*	·	?	35µM*	·	·
C#CCOCCOCCOCCNc1nc(N2CCN(C(=O)C([C@@H](C)CC)n3cc(C(N)COC(=O)C(F)(F)F)nn3)CC2)nc(N2CCN(C(=O)[C@H](CCCCN)n3cc(C(N)[C@H](C)CC)nn3)CC2)n1 (some centres not stated)	56µM*	·	0	18%	·	·
Cc1cccc(Cn2c(C)c(CNC3CCCCCC3)c(C(=O)O)c2C)c1	-26%	3%[59 µM]	·	-6%	·	-9%
COc1cccc(OCCSc2nc3ccccc3n2CC(=O)N2CCCCC2)c1	-15%	?	·	16%	·	-36%
O=C1C2CCCCN2C(=O)N1CCCN1CCN(c2ccc(F)cc2)CC1 (configuration not stated)	?	12%[0.501 µM]	-1	33%	0%[2.29 µM]	-3%
CCNc1ncc2nc(-c3cc(F)cc(F)c3)c(=O)n(C[C@H]3CCCO3)c2n1	·	2%[0.501 µM]	·	·	·	·
